Measured values: PubChem BioAssay (Tox21)
Inconclusive results are not listed. Active and inactive are the calls of the source. Calls come from the whole dose curve; as a rule, active = well fitted inhibition curve with a large enough effect in the repeat runs; inconclusive = weak or mixed curves, or effect the other way; inactive = no such curve, though single readings can be large or run the other way.

Biological target: Androgen receptor (Homo sapiens) (UniProt P10275)
Experiment: qHTS assay to identify small molecule antagonists of the androgen receptor (AR) signaling pathway using the MDA cell line (AID 743042; note: nearly all actives have a fitted effect of over 55% in size)
Conditions: MDA-kb2 AR-luc, MMTV luciferase, R1881 antagonist, 16 h; series mostly up to 70.3 µM
Description: U.S. Tox21 Program National Center for Advancing Translational Sciences [NCATS] NIH Chemical Genomics Center [NCGC] U.S. Environmental Protection Agency [EPA] National Institutes of Environmental Health Sciences [NIEHS] National Toxicology Program [NTP] U.S. Food and Drug Administration [FDA] Tox21 Assay Overview: Androgen receptor (AR), a nuclear hormone receptor, plays a critical role in AR-dependent prostate cancer and other androgen related diseases. Endocrine disrupting chemicals (EDCs) and their interactions with steroid hormone receptors like AR may cause disruption of normal endocrine function as well as interfere with metabolic homeostasis, reproduction, developmental and behavioral functions. To identify the compounds that inhibit AR signaling, MDA-kb2 AR-luc cell line (from ATCC, deposited by Wilson et al.) was used to screen the Tox21 10K compound library. MDA-kb2 AR-luc cell line is human breast carcinoma cell line that was stably transfected with a luciferase reporter gene under control of the MMTV promoter containing response elements for both androgen receptor (AR) and glucocorticoid receptor (GR).
Tox21 Assay Protocol Summary: MDA-kb2 cells were dispensed at 3,000 cells/4 uL/well of culture medium into white wall/solid-bottom 1536-well plates using a Multidrop Combi (ThermoFisher Scientific, Waltham, MA) dispenser. After the assay plates were incubated at a 37C and 0% CO2 for 5 hr, 23 nL of compounds dissolved in DMSO, positive controls or DMSO only was transferred to the assay plate by a Pintool station (Kalypsys, San Diego, CA), followed by addition of 1 uL of agonist (R1881) in culture medium using a Bioraptr Flying Reagent Dispenser (FRD) workstation (Beckman Coulter, Indianapolis, IN, USA). The plates were incubated at a 37C and 0% CO2 for 16 h. After 15.5 h incubation, 1uL of CellTiter-Fluor reagent (Promega, Madison, WI) was added using a Bioraptr FRD to each plate for measuring cytotoxicity. The fluorescence intensity was quantified on a ViewLux plate reader (PerkinElmer, Shelton, CT) following 30 min incubation at 37C and 0% CO2. For measuring luciferase reporter gene activity, 4 uL of ONE-Glo reagent (Promega) was added to each plate using a Bioraptr FRD and luminescence was quantified on a ViewLux (PerkinElmer) plate reader after 30 min incubation at room temperature.

Androgen receptor (Homo sapiens), sequence (P10275 whole entry, looked up): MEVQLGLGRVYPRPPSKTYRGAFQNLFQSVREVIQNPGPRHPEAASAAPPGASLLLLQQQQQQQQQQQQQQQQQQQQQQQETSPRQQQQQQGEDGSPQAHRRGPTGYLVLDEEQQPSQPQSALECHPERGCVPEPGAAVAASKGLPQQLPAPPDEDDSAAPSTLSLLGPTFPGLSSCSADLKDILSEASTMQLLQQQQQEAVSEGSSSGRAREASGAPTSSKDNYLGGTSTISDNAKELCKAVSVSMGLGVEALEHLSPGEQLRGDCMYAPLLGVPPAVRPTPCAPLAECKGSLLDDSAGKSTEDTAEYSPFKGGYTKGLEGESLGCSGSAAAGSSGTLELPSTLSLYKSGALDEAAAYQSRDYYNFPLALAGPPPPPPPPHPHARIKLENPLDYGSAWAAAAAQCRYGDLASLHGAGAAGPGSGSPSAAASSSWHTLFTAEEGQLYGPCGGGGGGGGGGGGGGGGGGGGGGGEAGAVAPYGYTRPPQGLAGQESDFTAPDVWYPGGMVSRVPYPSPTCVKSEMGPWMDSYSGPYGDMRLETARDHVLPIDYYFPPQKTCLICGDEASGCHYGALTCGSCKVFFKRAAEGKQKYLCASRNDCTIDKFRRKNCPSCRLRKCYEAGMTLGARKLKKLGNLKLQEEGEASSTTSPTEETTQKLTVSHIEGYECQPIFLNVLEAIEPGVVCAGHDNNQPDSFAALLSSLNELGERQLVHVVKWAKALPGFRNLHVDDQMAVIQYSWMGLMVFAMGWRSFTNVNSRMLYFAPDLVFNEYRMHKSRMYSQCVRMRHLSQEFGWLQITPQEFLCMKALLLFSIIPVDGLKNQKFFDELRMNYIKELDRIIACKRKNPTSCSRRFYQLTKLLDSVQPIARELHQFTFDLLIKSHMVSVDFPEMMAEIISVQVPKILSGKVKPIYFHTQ

SMILES	outcome
CC(Oc1cc(Cl)ccc1Cl)C(=O)O (configuration not stated)	inactive
N[C@@H](CSCCCO)C(=O)O	inactive
C#CCN[C@@H]1CCc2ccccc21	inactive
CCO	inactive
CC(=O)OC1CCCCC1C(C)(C)C (configuration not stated)	inactive
CCC(C)OC(C)CC (configuration not stated)	inactive
OCC1CCC(CO)CC1 (configuration not stated)	inactive
COC(C)(OC)OC	inactive
COc1ccc(CCO)cc1	inactive
COC(=O)c1cc(Cl)cc(Cl)c1	inactive
OC[C@H]1O[C@@H](O[C@@H]2[C@@H](CO)O[C@](O)(CO)[C@H]2O)[C@H](O)[C@@H](O)[C@H]1O	inactive
CC(C)[C@H]1CC[C@H](C)C[C@@H]1O	inactive
CC(S)C(C)S (configuration not stated)	inactive
Cc1ccc(C(=O)O)cc1[N+](=O)[O-]	inactive
CC(C)COC(=O)c1ccccc1	inactive
CC(=O)O[C@@H]1CC2CCC1(C)C2(C)C (some centres not stated)	inactive

SMILES	outcome
CCCCCCCCCOC(=O)c1ccccc1C(=O)OCCCCCCCCC	inactive
CC(=O)CC(=O)OC(C)(C)C	inactive
CCCCC1CCC(O)CC1 (configuration not stated)	inactive
COc1cc2c(cc1OC)C(=O)C(CC1CCN(Cc3ccccc3)CC1)C2 (configuration not stated)	inactive
O=C(O)CSCC(=O)NC1CCSC1=O (configuration not stated)	inactive
CC(=O)c1cc(C)oc1C	inactive
CC(=O)O[C@H]1C[C@@H]2CC[C@@]1(C)C2(C)C	inactive
Cc1c(C(=O)c2c[nH]n(C)c2=O)ccc(S(C)(=O)=O)c1C1=NOCC1	inactive
CCO[Si](CC)(OCC)OCC	inactive
CC(=O)CC(=O)Nc1ccc(C)cc1C	inactive
CC(C)C1OCCN1CCOC(=O)NCCCCCCNC(=O)OCCN1CCOC1C(C)C (configuration not stated)	inactive
O=C(Cl)c1ccccc1[N+](=O)[O-]	inactive
O=C(NCN1CCOCC1)c1cnccn1	inactive
CCC(=O)c1c(O)cc(O)cc1O	inactive
C=CCOC(=O)CCCCCC	inactive
C/C=C(\C)C(C)=O	inactive
